Reference: PubChem BioAssay AID1851 (National Center for Advancing Translational Sciences (NCATS), 2009)
Among all 16,000 compounds or so, about 5,700 (36%) were called active. Not shown: some 24% with an inconclusive outcome. The list shows a part of the results. Unmarked numbers belong to inactive results. The call rests on the fitted dose curve; in most records, active means well fitted curve in the direction sought with a large enough effect; inconclusive means small, poorly fitted or top-dose-only effect, or effect the other way; inactive means no such curve, though single readings can be large or run the other way.

target: Cytochrome P450 1A2 (Homo sapiens) (UniProt P05177); assay: Cytochrome panel assay with activity outcomes; conditions: recombinant CYP, pro-luciferin dealkylation, luminescence, p450-cyp1a2; series mostly up to 57.1 µM; activity, negative = inhibition: at the top concentration
Sequence (P05177 whole entry, looked up): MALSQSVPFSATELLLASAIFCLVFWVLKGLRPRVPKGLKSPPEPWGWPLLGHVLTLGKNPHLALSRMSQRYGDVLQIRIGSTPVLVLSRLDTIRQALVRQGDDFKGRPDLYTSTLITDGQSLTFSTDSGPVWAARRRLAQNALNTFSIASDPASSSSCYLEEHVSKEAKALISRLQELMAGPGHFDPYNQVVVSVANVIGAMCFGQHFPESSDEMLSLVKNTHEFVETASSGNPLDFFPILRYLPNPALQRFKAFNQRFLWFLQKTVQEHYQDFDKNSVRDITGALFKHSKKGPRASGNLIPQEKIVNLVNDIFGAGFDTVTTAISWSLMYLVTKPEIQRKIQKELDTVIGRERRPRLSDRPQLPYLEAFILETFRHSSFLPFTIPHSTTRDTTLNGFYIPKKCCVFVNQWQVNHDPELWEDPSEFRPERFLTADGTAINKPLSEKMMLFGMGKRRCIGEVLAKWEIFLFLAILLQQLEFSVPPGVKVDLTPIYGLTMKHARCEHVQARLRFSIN
On the % scale 0 is the no-effect control and ±100 the full control effect.

Row | Compound | activity, negative = inhibition | AC50
1 | Oc1[nH]c2ccccc2c1/C=N/c1nccs1 |  | 251 nM (active)
2 | N#Cc1nc(-c2ccc(F)cc2)oc1N1CCCC1 |  | 178 nM (active)
3 | NC(=O)/C(=N\O)c1ccccc1 | 2.26% | 
4 | CN(C)S(=O)(=O)Oc1cccc(C(=O)Nc2ccccc2Cl)c1 |  | 2000 nM (active)
5 | CC(=O)OC[C@@H]1O[C@H](CCO/N=C(\C)CCN2CCCc3nc(C)c(C)cc32)C=C[C@@H]1OC(C)=O | -5.74% [at 11.4 µM] | 
6 | O=c1c(-c2cc(F)cc(F)c2)nc2cnc(N3CCNCC3)nc2n1C1CC1 |  | 3160 nM (active)
7 | Oc1c(Cl)cc(C(c2cc(Cl)c(O)c(Cl)c2)C(c2cc(Cl)c(O)c(Cl)c2)c2cc(Cl)c(O)c(Cl)c2)cc1Cl |  | 794 nM (active)
8 | CCCN=Cc1c(CCC)[nH]n(-c2nc3ccccc3s2)c1=O |  | 562 nM (active)
9 | C/C(CCN1CCc2nc(-c3ccccc3)c(-c3ccccc3)cc2C1)=N\OC[C@@H](C)[C@H](OCc1ccccc1)C(C)C | -4.9% [at 11.4 µM] | 
10 | CCOc1cc2c(C)cc(=O)oc2cc1Cl |  | 501 nM (active)
11 | CC(C)N(CC(=O)O)CC(=O)O | -20.9% [at 11.4 µM] | 
12 | COC(=O)N1CCC2(CC1)CN(C(c1ccccc1)c1ccccc1)C2 | -2.53% | 
13 | Cc1c(NC(=O)CN2CCN(c3ccccc3)CC2)c(=O)n(-c2ccccc2)n1C | 0.0126% | 
14 | CCC(=O)Nc1ccc(C(=O)OCC(=O)c2ccc(C)c([N+](=O)[O-])c2)cc1 | -3.08% | 
15 | Clc1ccc2c(NC3CCC(N4CCCCC4)CC3)ccnc2c1 (stereo not drawn) | -15.7% [at 2.29 µM] | 
16 | COC(=O)[C@@H]1C[C@H]1[C@@H](NC(=O)c1cccnc1)c1ccccc1 |  | 12600 nM (active)
17 | O=C(CNC(=O)/C(=C\c1ccccc1)NC(=O)c1ccc(Br)cc1)OCc1ccccc1 | -27.8% | 
18 | O=C1c2ccccc2NC(c2ccc(Cl)cc2Cl)N1O (stereo not drawn) |  | 6310 nM (active)
19 | CSC1=N/C(=C\c2ccc3c(c2)OCO3)C(=O)S1 |  | 1000 nM (active)
20 | Clc1ccc(CO[C@@H](Cn2ccnc2)c2ccc(Cl)cc2Cl)cc1 |  | 100 nM (active)
21 | C=CCSC1=Nc2sccc2C2=NC(=O)CN12 |  | 1780 nM (active)
22 | CCNc1ncc2nc(CCc3ccccc3)c(=O)n(-c3ccccc3)c2n1 |  | 1260 nM (active)
23 | Cc1cnc(CNc2ncnc3ccc(-c4ccccc4C(F)(F)F)cc23)cn1 |  | 12600 nM (active)
24 | O=C(c1ccccc1)c1cc(F)c(N2CCOCC2)cc1Cl |  | 11200 nM (active)

Row | Compound | activity, negative = inhibition | AC50
25 | COc1ccccc1-c1cncnc1NCCNC(C)=O | -18.6% | 
26 | CNc1ccnc(-c2ccccc2OC)n1 |  | 5010 nM (active)
27 | COC(=O)c1ccccc1N/C=C1\CCc2c(c(C)nn2-c2ccccn2)C1=O |  | 6310 nM (active)
28 | COc1ccc(Cl)cc1N=Nc1ncc[nH]1 |  | 631 nM (active)
29 | Cn1c(=O)c2[nH]c(C3CCCC3)nc2n(C)c1=O |  | 12600 nM (active)
30 | O=c1cnc2cnc(N3CCNCC3)nc2n1Cc1ccc(F)cc1 |  | 15800 nM (active)
31 | CCc1c(O)nc(SCC(=O)NC(C)(C)C)n(-c2ccccc2)c1=O | -6.53% | 
32 | Cc1cc2c(nc1C)CCCCN2C[C@H](O)CN1CCCc2nc(-c3ccc(Br)cc3)ccc21 | -8.63% [at 11.4 µM] | 
33 | CCOc1ccc(NC(=S)N(Cc2ccc(Cl)cc2)Cc2ccco2)cc1 |  | 3550 nM (active)
34 | N[C@@H](Cc1c[nH]c2ccc([N+](=O)[O-])cc12)C(=O)O | -10.4% [at 11.4 µM] | 
35 | Cn1c(-c2ccc(Br)cc2)cnc1NCc1cccnc1 |  | 12600 nM (active)
36 | CCOc1nc(N2CCCCC2)nc(-n2cc(-c3ccccc3)nn2)n1 |  | 2510 nM (active)
37 | CCSc1nnc(-c2ccccc2NC(C)=O)c(=O)[nH]1 | -12.1% | 
38 | C[N+]1(C)CCc2cc3c(cc2[C@@H]1[C@@H]1C(=O)Oc2c1ccc1c2OCO1)OCO3 |  | 1260 nM (active)
39 | CN=C(N)/N=C(\N)Nc1cc2ccccc2c2ccccc12 |  | 251 nM (active)
40 | CCc1nc(SCC(=O)c2ccc(Cl)s2)c2oc3ccccc3c2n1 |  | 251 nM (active)
41 | CN(C)c1ccc(-c2noc(C3CCN(S(=O)(=O)c4cccc(C(=O)O)c4)CC3)n2)cc1 | -19.7% | 
42 | Cc1cc(N2CCOCC2)nc(SCc2ccc(Cl)cc2Cl)n1 |  | 2510 nM (active)
43 | COCCn1c(=O)c(-c2cccs2)nc2cnc(Oc3ccc(OC)cc3)nc21 |  | 2510 nM (active)
44 | O=C(O)c1nn(-c2ccccc2-c2n[nH]c(=O)[nH]c2=O)c(=O)[nH]c1=O | -21.2% [at 11.4 µM] | 
45 | O=C1OC2CC3CC1CC(O)(C3)C2 (stereo not drawn) | -7.13% | 
46 | CCCOc1ccc(-c2nc(N)n[nH]2)cc1 |  | 15800 nM (active)
47 | N[C@@H](Cn1ccc(=O)n(Cc2ccccc2C(=O)O)c1=O)C(=O)O |  | inactive
48 | S=c1c2[nH]cnc2ncn1CCSc1ncnc2nc[nH]c12 | -16.9% [at 11.4 µM] | 

Row | Compound | activity, negative = inhibition | AC50
49 | CN(C)Cc1ccccc1-c1cncnc1NCc1cccs1 |  | 25100 nM (active)
50 | CN(C)Cc1cc(Cl)c(O)c(CN(C)C)c1 | -10.7% [at 11.4 µM] | 
51 | CCN(CC)CCc1nc(-c2ccccc2)no1 |  | 5010 nM (active)
52 | Cc1cc(C)n(CC(=O)N/N=C/c2ccco2)n1 | -5.36% | 
53 | CCOC(=O)c1sc(=S)n(-c2cccc(C(F)(F)F)c2)c1SC |  | 562 nM (active)
54 | N/N=C1/CC(=O)NC(=O)N1 |  | 631 nM (active)
55 | Cc1ccccc1-c1nccc(-n2ccnc2)n1 |  | 79.4 nM (active)
56 | O=C(NNc1cccc(Cl)n1)Nc1ccccc1Cl |  | 2510 nM (active)
57 | CC(=O)Nc1c(I)c(C(=O)N[C@H]2[C@@H](O)[C@H](O)[C@H](CO)O[C@@H]2O)c(I)c(N(C)C(C)=O)c1I | -14.8% [at 25.6 µM] | 
58 | Cc1ccc2ccccc2c1CSc1nc(N)nc2c1ncn2CC(C)C | -20.8% [at 2.29 µM] | 
59 | CCCCCC(=O)Nc1cccc(-c2nc3ncccc3o2)c1 |  | 2000 nM (active)
60 | C=CCn1c(SC(C)C(=O)NCc2ccc3c(c2)OCO3)nc2scc(-c3ccccc3)c2c1=O (stereo not drawn) |  | 10000 nM (active)
61 | COc1ccccc1CNC(=O)C1CCN(S(=O)(=O)N2CC(C)CC(C)C2)CC1 (stereo not drawn) | -15.6% | 
62 | O=c1cnc2cnc(Nc3ccccc3)nc2n1Cc1ccc(F)cc1 |  | 1000 nM (active)
63 | Cc1ccc(-c2noc(CN3CCN(C(c4ccccc4)c4ccccc4)CC3)n2)cc1 | -23.9% | 
64 | COc1ccc(C2C(C#N)=C(N)Oc3n[nH]c(C)c32)cc1CN1CCN(c2ccc(F)cc2)CC1 (stereo not drawn) | -23.9% | 
65 | CCN=C1NN=C(c2ccc(C)cc2)CS1 |  | 20000 nM (active)
66 | COc1cccc(-c2ccc3ncnc(NCCNC(C)=O)c3c2)c1 |  | 3160 nM (active)
67 | CN1C(C(=O)Nc2ccccn2)=C(O)c2sccc2S1(=O)=O | -10.3% [at 25.6 µM] | 
68 | CCN1/C(=C/c2ccc3cccc(C)c3[n+]2CC)Sc2ccccc21 |  | 14100 nM (active)
69 | COc1cc(=O)n2c(n1)SCCC2 | -1.28% | 
70 | CCCc1nnc(SCC(=O)N2CCCCC2)n1CCCOC | -23.7% | 
71 | C=CCn1c(COc2ccccc2)nnc1SCC(=O)N/N=C/c1ccc(C)cc1 |  | 3550 nM (active)
72 | C[C@@H](C(=O)O)c1ccc(C[C@@H]2CCCC2=O)cc1 | -6.14% | 

Row | Compound | activity, negative = inhibition | AC50
73 | CCO/C([O-])=N/c1c[n+](N2CCOCC2)no1 | -15.8% [at 25.6 µM] | 
74 | CC(C)CN1CCC2(CC1)CCN(C(=O)c1cccn1C)CC2 | 9.28% | 
75 | CC1(C)CC(NCc2ccc3c(c2)OCO3)CCO1 (stereo not drawn) | -15.5% | 
76 | O=S(=O)(c1cccc2c(I)cccc12)N1CCCNCC1 |  | 10000 nM (active)
77 | c1cncc(CNc2ncncc2-c2ccc3c(c2)OCO3)c1 |  | 398 nM (active)
78 | Cc1cccc(-n2nc([N+](=O)[O-])c(=NCc3cccnc3)n2O)c1 |  | 2000 nM (active)
79 | Cn1cc(C(=O)c2ccc(Cl)cc2Cl)cc1C(=O)O | -2.17% | 
80 | CC(=O)N1CCC2(CCCN(Cc3nccs3)C2)CC1 | -12.1% | 
81 | CSc1nc(-c2ccc(C)cc2)nc(C(Cl)Cl)n1 |  | 1410 nM (active)
82 | CO[C@@H]1COC(=O)[C@H]2CCCN2C(=O)[C@@H](C)COC(=O)[C@H](COCc2ccccc2)NC(=O)C/C=C\[C@H]1C | -3.84% [at 11.4 µM] | 
83 | CN(C)CCOC(=O)[C@@H](c1ccccc1)C1(O)CCCC1 | -20.8% [at 25.6 µM] | 
84 | CCN(CC)CCOC(=O)[C@@H](c1ccccc1)C1CCCCC1 |  | 1260 nM (active)
85 | O=C(CCCCCn1c(=S)[nH]c2cc3c(cc2c1=O)OCO3)N1CCN(C2CCCCC2)CC1 | -22.2% | 
86 | COc1cc(/C=C(/NC(=O)c2ccccc2)C(=O)Nc2ccccc2)c([N+](=O)[O-])cc1OC | -9.31% | 
87 | CC(=O)[C@@]1(O)CC[C@H]2[C@H]3C[C@@H](C)C4=CC(=O)C=C[C@]4(C)[C@@]3(F)[C@@H](O)C[C@]21C | -14.8% [at 25.6 µM] | 
88 | O=c1c(-c2ccccc2)nc2cnc(N3CCOCC3)nc2n1C1CC1 |  | 3160 nM (active)
89 | Cc1ccccc1-c1nc(-n2ccnc2)c2ccccc2n1 |  | 316 nM (active)
90 | O=c1c2ccccc2nc2n1CC/C2=C\c1ccccc1[N+](=O)[O-] |  | 3160 nM (active)
91 | O=C(CSc1nc2ccccc2c(=O)n1CCCC(=O)N1CCCC1)NCc1ccco1 | -10.2% | 
92 | COC(=O)[C@@H]1O[C@@H](SCCN)[C@@H](O)[C@H](O)[C@H]1O | 10.2% [at 2.29 µM] | 
93 | CC(Sc1nc(NCc2ccccc2)nc(N(C)C)n1)C(=O)Nc1ccccc1 (stereo not drawn) | -24.4% | 
